Data reported in PubChem BioAssay (Tox21).
Where “and” joins values, the source holds several entries; their conditions need not be identical. Equal entries are not always repeated. Records with an inconclusive call do not appear. Calls of active or inactive are those of the source. Unless noted, calls follow the shape of the dose curve; as a rule, active = well fitted curve in the direction sought with a large enough effect in the repeat runs; inconclusive = weak or mixed curves; inactive = no such curve, though single readings can be large; an effect the other way counts as inactive or inconclusive.

Legend:
[1] = qHTS assay to identify aromatase inhibitors - cell viability counter screen (AID 743084);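 also: cells stimulated with testosterone during compound exposure; nearly all actives have a fitted effect of over 55% in size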
[2] = target: Aryl hydrocarbon receptor (Homo sapiens) (UniProt P35869); assay: qHTS assay to identify small molecule that activate the aryl hydrocarbon receptor (AhR) signaling pathway (AID 743085); also: nearly all actives have a fitted effect of over 15% in size; also: potency is read from the fitted curve at half-maximal effect;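 as to activation: HG2L7.5c1 human HepG2 liver cells with stably integrated DRE-driven firefly reporter; series mostly up to about 70 µM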
Sequence of Aryl hydrocarbon receptor (Homo sapiens) (P35869 whole entry, looked up): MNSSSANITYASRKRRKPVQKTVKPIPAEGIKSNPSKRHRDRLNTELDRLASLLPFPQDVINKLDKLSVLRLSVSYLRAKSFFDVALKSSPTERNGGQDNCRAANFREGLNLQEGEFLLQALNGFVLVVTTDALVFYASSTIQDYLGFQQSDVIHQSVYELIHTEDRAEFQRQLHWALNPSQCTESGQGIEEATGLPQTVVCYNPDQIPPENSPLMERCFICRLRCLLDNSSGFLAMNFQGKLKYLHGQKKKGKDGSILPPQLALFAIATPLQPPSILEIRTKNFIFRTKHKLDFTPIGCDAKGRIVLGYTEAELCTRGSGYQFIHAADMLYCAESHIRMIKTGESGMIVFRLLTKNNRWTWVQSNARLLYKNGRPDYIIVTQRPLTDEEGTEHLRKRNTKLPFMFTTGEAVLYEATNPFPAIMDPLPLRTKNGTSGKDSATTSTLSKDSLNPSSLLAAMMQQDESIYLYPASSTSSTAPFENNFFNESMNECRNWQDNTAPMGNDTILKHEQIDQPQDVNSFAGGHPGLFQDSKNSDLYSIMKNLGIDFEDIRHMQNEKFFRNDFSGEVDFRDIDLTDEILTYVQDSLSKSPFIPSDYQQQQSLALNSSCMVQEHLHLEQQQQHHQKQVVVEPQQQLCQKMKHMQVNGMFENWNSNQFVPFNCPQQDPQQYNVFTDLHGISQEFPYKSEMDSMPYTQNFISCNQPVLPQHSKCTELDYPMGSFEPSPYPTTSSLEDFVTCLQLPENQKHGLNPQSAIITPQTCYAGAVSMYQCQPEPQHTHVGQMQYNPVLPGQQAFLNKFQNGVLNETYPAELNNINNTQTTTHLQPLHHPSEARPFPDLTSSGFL
Summary of the method: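 HepG2 cells (HG2L7.5c1) stably carrying a firefly luciferase reporter driven by 20 dioxin responsive elements were exposed to compound for 24 h at 37C after a 5 h settling period; luminescence rise (ONE-Glo) indicated activation.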

[3] = qHTS assay to identify small molecule that activate the aryl hydrocarbon receptor (AhR) signaling pathway - cell viability counter screen (AID 743086);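 also: HepG2 liver cells carrying the AhR DRE luciferase reporter; series mostly up to about 70 µM; nearly all actives have a fitted effect of over 45% in size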
Summary of the method: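 HepG2-AhR-luc (HG2L7.5c1) cells, 4000/well, treated 24 h at 37 C with compound; viability measured as CellTiter-Fluor fluorescence after 30 min in the same wells as the luciferase read.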

[4] = qHTS assay to identify small molecule antagonists of the peroxisome proliferator-activated receptor gamma (PPARg) signaling pathway - cell viability counter screen (AID 743194); also: nearly all actives have a fitted effect of over 55% in size
Summary of the method: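 Cytotoxicity counter screen in PPARg-bla HEK293H cells, same wells as reporter assay. Compounds plus 50 nM rosiglitazone (final) for 17 h at 37 C, then viability read by CellTiter-Glo luminescence.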

[5] = qHTS assay for small molecule agonists of the antioxidant response element (ARE) signaling pathway (AID 743202; active = well fitted activation curve with a large enough effect in the signal ratio in the repeat runs, not every such curve was filed as active; the % refers to the signal ratio)
Summary of the method: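 HepG2 ARE-bla cells; 16 h treatment at 37 C; FRET-based beta-lactamase fluorescence read after 2 h substrate incubation at room temperature.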

[6] = qHTS assay for small molecule agonists of the antioxidant response element (ARE) signaling pathway - cell viability counter screen (AID 743203; calls by dose curve; also: nearly all actives have a fitted effect of over 55% in size)
Summary of the method: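 Cytotoxicity was tested in parallel with the ARE reporter screen. ARE-bla HepG2 cells were exposed to compounds for 16 hrs, and viability was taken from CellTiter-Glo luminescence.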

[7] = qHTS assay for small molecule activators of the heat shock response signaling pathway - cell viability counter screen (AID 743209); also: nearly all actives have a fitted effect of over 50% in size
Summary of the method: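 Cytotoxicity counter screen run in parallel with the HSE beta-lactamase reporter, using the same wells. HeLa HSE-bla cells received compound for 5 h at 37 C; ATP-based CellTiter-Glo luminescence was measured after 30 min at room temperature.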

[8] = qHTS assay for small molecule activators of the heat shock response signaling pathway (AID 743210; active = well fitted activation curve with a large enough effect in the signal ratio in the repeat runs, with a control signal flat, not every such curve was filed as active; the % refers to the signal ratio;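 also: HeLa cells with beta-lactamase reporter driven by heat shock elements; series mostly up to about 63 µM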)
Summary of the method: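 Following overnight attachment, HSE-bla HeLa cells received test compounds for 5 h at 37 C; beta-lactamase activity was then detected via FRET substrate fluorescence.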

[9] = qHTS assay to identify small molecule agonists of the peroxisome proliferator-activated receptor delta (PPARd) signaling pathway - cell viability counter screen (AID 743211); also: nearly all actives have a fitted effect of over 55% in size
Summary of the method: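 PPARd-bla HEK293H cells (UAS-beta-lactamase reporter) were treated with compounds for 17 h at 37 C. Viability was then read in the same wells by CellTiter-Glo luminescence after 30 min at room temperature.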

[10] = target: Peroxisome proliferator-activated receptor delta (Homo sapiens) (UniProt Q03181); assay: qHTS assay to identify small molecule agonists of the peroxisome proliferator-activated receptor delta (PPARd) signaling pathway (AID 743212; calls by dose curve)
Sequence of Peroxisome proliferator-activated receptor delta (Homo sapiens) (Q03181 whole entry, looked up): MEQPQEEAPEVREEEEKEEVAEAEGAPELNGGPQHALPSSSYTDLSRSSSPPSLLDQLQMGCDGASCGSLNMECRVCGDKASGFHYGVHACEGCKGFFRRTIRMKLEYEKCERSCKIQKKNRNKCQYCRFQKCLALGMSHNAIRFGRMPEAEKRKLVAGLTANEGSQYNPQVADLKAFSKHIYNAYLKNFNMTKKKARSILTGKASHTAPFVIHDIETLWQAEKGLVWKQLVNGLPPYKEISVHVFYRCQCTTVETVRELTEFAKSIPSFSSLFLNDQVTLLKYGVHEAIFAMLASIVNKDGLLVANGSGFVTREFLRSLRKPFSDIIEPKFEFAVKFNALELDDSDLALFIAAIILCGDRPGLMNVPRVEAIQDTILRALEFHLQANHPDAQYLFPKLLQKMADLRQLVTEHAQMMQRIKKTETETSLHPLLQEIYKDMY
Summary of the method: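 Tox21 library screened in GeneBLAzer PPARd UAS-bla HEK293H cells. After compound treatment at 37 C, a FRET-based beta-lactamase substrate was applied for 2 h and fluorescence recorded.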

[11] = qHTS assay to identify small molecule antagonists of the peroxisome proliferator-activated receptor delta (PPARd) signaling pathway - cell viability counter screen (AID 743213); also: nearly all actives have a fitted effect of over 50% in size
Summary of the method: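 Cytotoxicity counter screen: CellTiter-Glo luminescence read 30 min after addition, in the same wells as the reporter assay. There, PPARd UAS-bla HEK293H cells (3000/well) were treated 17 h at 37 C with compound and 300 nM L165041.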

[12] = target: Peroxisome proliferator-activated receptor delta (Homo sapiens) (UniProt Q03181); assay: qHTS assay to identify small molecule antagonists of the peroxisome proliferator-activated receptor delta (PPARd) signaling pathway (AID 743215; active = well fitted inhibition curve with a large enough effect in the signal ratio in the repeat runs, not every such curve was filed as active; the % refers to the signal ratio;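 also: cells stimulated with agonist L165041 at 300 nM final during compound exposure; series mostly up to about 62 µM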)
Summary of the method: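 Cells: HEK293H with a UAS-driven beta-lactamase reporter responsive to PPARd. Compounds were co-added with L165041 (300 nM, final) and incubated 17 h at 37 C before a 2 h room-temperature FRET substrate step and fluorescence reading.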

[13] = qHTS assay to identify small molecule agonists of the farnesoid-X-receptor (FXR) signaling pathway - cell viability counter screen (AID 743218); also: nearly all actives have a fitted effect of over 45% in size
Summary of the method: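 Cells were seeded, left 5 h at 37 C and 5% CO2, then dosed with compound in DMSO for 16 h. After the beta-lactamase FRET read, CellTiter-Glo was added and luminescence measured 30 min later.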

[14] = qHTS assay to identify small molecule antagonists of the farnesoid-X-receptor (FXR) signaling pathway - cell viability counter screen (AID 743221; active = well fitted cell-killing curve with a large enough effect in the repeat runs, not every such curve was filed as active; also: nearly all actives have a fitted effect of over 50% in size)
Summary of the method: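 FXR-UAS-bla HEK 293T cells were treated with test compounds plus chenodeoxycholic acid (50 uM final) for 16 h at 37 C. Cell viability in the same wells was then read as CellTiter-Glo luminescence after 30 min at room temperature.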

[15] = target: Vitamin D3 receptor (Homo sapiens) (UniProt P11473); assay: qHTS assay to identify small molecule agonists of the vitamin D receptor (VDR) signaling pathway (AID 743222; calls by dose curve)
Sequence of Vitamin D3 receptor (Homo sapiens) (P11473 whole entry, looked up): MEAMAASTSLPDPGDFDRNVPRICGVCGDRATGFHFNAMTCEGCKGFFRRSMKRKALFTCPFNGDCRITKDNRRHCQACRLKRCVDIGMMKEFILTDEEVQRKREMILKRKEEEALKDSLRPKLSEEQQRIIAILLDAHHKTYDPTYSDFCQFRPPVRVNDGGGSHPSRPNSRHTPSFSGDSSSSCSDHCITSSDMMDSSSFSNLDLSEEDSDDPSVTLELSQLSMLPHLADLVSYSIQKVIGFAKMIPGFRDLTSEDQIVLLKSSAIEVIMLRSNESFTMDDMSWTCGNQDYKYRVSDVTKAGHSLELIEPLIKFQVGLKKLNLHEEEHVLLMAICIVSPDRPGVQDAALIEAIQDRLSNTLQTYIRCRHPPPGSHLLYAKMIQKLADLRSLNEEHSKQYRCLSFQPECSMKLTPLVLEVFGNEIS
Summary of the method: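 Cells carrying a VDR-driven beta-lactamase reporter are seeded at 2,000 per well and rested 4 h. Compounds in DMSO are added for 16 h at 37C, and FRET substrate fluorescence is measured after 2 h at room temperature.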

[16] = target: Peroxisome proliferator-activated receptor gamma (Homo sapiens) (UniProt P37231); assay: qHTS assay to identify small molecule antagonists of the peroxisome proliferator-activated receptor gamma (PPARg) signaling pathway (AID 743191; calls by dose curve; also: series mostly up to about 63 µM; nearly all actives have a fitted effect of over 30% in size)
Sequence of Peroxisome proliferator-activated receptor gamma (Homo sapiens) (P37231 whole entry, looked up): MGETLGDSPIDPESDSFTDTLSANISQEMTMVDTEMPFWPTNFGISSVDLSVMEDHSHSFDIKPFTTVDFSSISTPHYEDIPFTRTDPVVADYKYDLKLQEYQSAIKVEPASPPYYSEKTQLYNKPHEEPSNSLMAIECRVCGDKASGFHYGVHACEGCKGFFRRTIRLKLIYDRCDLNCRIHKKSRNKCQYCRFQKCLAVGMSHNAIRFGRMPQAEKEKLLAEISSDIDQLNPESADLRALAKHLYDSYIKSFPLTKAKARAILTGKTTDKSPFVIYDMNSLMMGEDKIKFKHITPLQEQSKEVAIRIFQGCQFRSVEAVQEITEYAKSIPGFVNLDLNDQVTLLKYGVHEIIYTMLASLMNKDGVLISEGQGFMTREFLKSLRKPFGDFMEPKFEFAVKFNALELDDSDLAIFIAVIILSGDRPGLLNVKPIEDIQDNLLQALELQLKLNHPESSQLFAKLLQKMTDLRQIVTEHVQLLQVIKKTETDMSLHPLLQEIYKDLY
Summary of the method: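 GeneBLAzer PPARg UAS-bla HEK293H cells, 5 h post-plating, exposed to compounds 17 h at 37C. LiveBLAzer B/G FRET substrate added for 1 h at room temperature; beta-lactamase reporter read by fluorescence intensity.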

[17] = target: Bile acid receptor (Homo sapiens) (UniProt Q96RI1); assay: qHTS assay to identify small molecule antagonists of the farnesoid-X-receptor (FXR) signaling pathway (AID 743217; active = well fitted inhibition curve with a large enough effect in the signal ratio in the repeat runs, not every such curve was filed as active; the % refers to the signal ratio)
Sequence of Bile acid receptor (Homo sapiens) (Q96RI1 whole entry, looked up): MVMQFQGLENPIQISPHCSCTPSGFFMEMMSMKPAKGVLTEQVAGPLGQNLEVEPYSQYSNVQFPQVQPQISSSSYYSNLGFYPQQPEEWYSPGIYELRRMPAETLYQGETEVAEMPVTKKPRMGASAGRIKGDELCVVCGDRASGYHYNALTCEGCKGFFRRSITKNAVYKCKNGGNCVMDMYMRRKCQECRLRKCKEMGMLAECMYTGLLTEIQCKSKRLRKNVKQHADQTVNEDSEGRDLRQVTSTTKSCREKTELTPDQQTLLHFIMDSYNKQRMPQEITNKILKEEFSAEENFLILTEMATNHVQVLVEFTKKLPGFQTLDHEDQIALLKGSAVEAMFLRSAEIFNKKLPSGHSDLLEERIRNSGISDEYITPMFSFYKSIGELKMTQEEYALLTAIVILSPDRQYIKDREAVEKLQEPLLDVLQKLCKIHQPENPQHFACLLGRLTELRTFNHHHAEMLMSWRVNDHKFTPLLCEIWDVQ
Summary of the method: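 Cells carrying a UAS-driven beta-lactamase reporter (GeneBLAzer FXR-UAS-bla HEK 293T) were plated and rested 5 h at 37 °C. Compounds in DMSO were added alongside chenodeoxycholic acid agonist at 50 uM final and left 16 h at 37 °C before FRET substrate readout.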

[18] = target: Bile acid receptor (Homo sapiens) (UniProt Q96RI1); assay: qHTS assay to identify small molecule agonists of the farnesoid-X-receptor (FXR) signaling pathway (AID 743220; active = well fitted activation curve with a large enough effect in the signal ratio in the repeat runs, not every such curve was filed as active; the % refers to the signal ratio)
Summary of the method: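 FXR-UAS-bla HEK 293T cells carrying a UAS-driven beta-lactamase reporter were plated for 5 h at 37C/5% CO2, then exposed to DMSO-dissolved Tox21 10K compounds for 16 h at 37C. A LiveBLAzer B/G FRET substrate was loaded for 2 h at room temperature before fluorescence reading.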

[19] = target: Peroxisome proliferator-activated receptor gamma (Homo sapiens) (UniProt P37231); assay: qHTS assay to identify small molecule agonists of the peroxisome proliferator-activated receptor gamma (PPARg) signaling pathway (AID 743094; active = well fitted activation curve with a large enough effect in the signal ratio in the repeat runs, not every such curve was filed as active; the % refers to the signal ratio)
Summary of the method: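 Cells from the PPARg UAS-bla HEK293H line are plated and incubated 5 h at 37C. Compounds in DMSO are pinned in and left 17 h at 37C. LiveBLAzer B/G substrate is then added for 1 h at room temperature before fluorescence is measured.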

[20] = target: Vitamin D3 receptor (Homo sapiens) (UniProt P11473); assay: qHTS assay to identify small molecule antagonists of the vitamin D receptor (VDR) signaling pathway (AID 743223; active = well fitted inhibition curve with a large enough effect in the signal ratio in the repeat runs, not every such curve was filed as active; the % refers to the signal ratio)
Summary of the method: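 VDR-bla cells were plated, incubated 4 h at 37C, then given compound and 1alpha,25-dihydroxyvitamin D3 (3 nM final). After 16 h at 37C, LiveBLAzer B/G FRET substrate was added for 2 h at room temperature and fluorescence read.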

Measured: Potency

CC(=O)N[C@H]1[C@H]([C@H](O)[C@H](O)CO)OC(C(=O)O)=C[C@@H]1N=C(N)N
not listed: [16] | [17] | [18] | [19] | [20]
inactive: all other assays above

CCCCCCCCN1CCCC1=O
not listed: [5] | [6] | [10] | [12] | [19] | [20]
inactive: all other assays above

CCCO[Si](OCCC)(OCCC)OCCC
not listed: [4] | [5] | [6] | [11] | [16] | [17] | [18]
inactive: all other assays above

CCCCCCCCCCCCCCC(=O)O
not listed: [4] | [5] | [10] | [11] | [15] | [16] | [17] | [18]
inactive: all other assays above

O=C(O)CNC(=O)c1ccc(CO)o1
not listed: [11] | [15] | [16] | [17] | [18] | [19] | [20]
inactive: all other assays above

O=C(O)Cc1csc(-c2ccc(Cl)cc2)n1
not listed: [12] | [13] | [14] | [17] | [18] | [19]
inactive: all other assays above

Cc1ccc(-c2ncc(Cl)cc2-c2ccc(S(C)(=O)=O)cc2)cn1
not listed: [10] | [12] | [17] | [19]
inactive: all other assays above

CCN(Cc1ccccc1)c1ccccc1
not listed: [7] | [11] | [15] | [17] | [18] | [19] | [20]
inactive: all other assays above

CC(=O)NC(=O)c1ccccc1O
not listed: [9] | [14] | [15] | [17] | [18] | [19] | [20]
inactive: all other assays above

CC[N+](CC)(CC)CCOc1cccc(OCC[N+](CC)(CC)CC)c1OCC[N+](CC)(CC)CC
not listed: [11] | [15] | [16] | [17] | [18] | [19] | [20]
inactive: all other assays above

Nc1ccn([C@@H]2O[C@H](CO)[C@@H](O)[C@@H]2O)c(=O)n1
not listed: [11] | [17] | [19]
inactive: all other assays above

CC(C)=CCC/C(C)=C/C#N
inactive: [1] | [2] | [3] | [19] | [6] | [11] | [17] | [13] | [18] | [15] | [20]

CN1CC(=O)N/C1=N/C(=O)Nc1cccc(Cl)c1
active: [2] 26.6 µM and 1.68 µM
not listed: [7] | [10] | [12] | [17] | [18] | [19]
inactive: all other assays above

C[N+]1(C)CCCC(OC(=O)C(O)(c2ccccc2)c2ccccc2)C1 (stereo unspecified)
not listed: [11] | [16] | [19]
inactive: all other assays above

CCCCCCC#CC(=O)OC
not listed: [5] | [6] | [15] | [17] | [18] | [19] | [20]
inactive: all other assays above

CN1[C@@H]2CC[C@H]1CC(OC(=O)C(O)c1ccccc1)C2 (stereo partly specified)
not listed: [4] | [12] | [14] | [17] | [18] | [19]
inactive: all other assays above

CC(C#N)(CCC(=O)O)N=NC(C)(C#N)CCC(=O)O (stereo unspecified)
not listed: [6] | [10] | [12] | [17] | [19]
inactive: all other assays above

c1ccc2sc(SN3CCOCC3)nc2c1
active: [2] 23.7 µM
not listed: [10] | [17] | [18] | [19]
inactive: all other assays above

CN1CCC(=C2c3ccccc3CCc3cccnc32)CC1
not listed: [4] | [11] | [14] | [17] | [18] | [19]
inactive: all other assays above

O=C(O)c1cc(C(=O)O)cc(C(=O)O)c1
not listed: [14] | [17] | [18] | [19]
inactive: all other assays above

CCC(C(=O)NC(=O)NC(C)=O)c1ccccc1 (stereo unspecified)
inactive: [1] | [2] | [3] | [16] | [5] | [6] | [7] | [9] | [13] | [14]

CC(CO)(CO)[N+](=O)[O-]
not listed: [3] | [8] | [11] | [12] | [20]
inactive: all other assays above

CN(C)CCCN(C)CCCN(C)C
not listed: [3] | [10] | [15] | [17] | [20]
inactive: all other assays above

CC(C)(C)C(=O)c1ccccc1
not listed: [4] | [14] | [16] | [17] | [19]
inactive: all other assays above

C1CCC2=NCCCN2CC1
inactive: [1] | [2] | [3] | [4] | [6] | [8] | [11] | [13] | [14] | [15] | [20]

CC1(C)OC[C@@H](COC(=O)CCc2ccc(OC[C@@H](O)CNCCNC(=O)N3CCOCC3)cc2)O1
not listed: [3] | [5] | [8] | [10] | [11] | [12] | [17] | [18]
inactive: all other assays above

CCCCCC(C)N (stereo unspecified)
not listed: [3] | [15] | [17] | [18] | [20]
inactive: all other assays above
